Hits are enriched below; roughly 4.6% of the tested compounds scored in any of these assays.
D1 antag: antagonists of human D1 dopamine receptor. P21728. HEK293 TREx D1 cells, calcium flux, dopamine EC80; hits give low values. activity change, negative = inhibition, % at 10 µM. 360,000 compounds, 3.2% hits; in the data active = activity change below about -30%; note: % is set by controls: 0 for no effect and ±100 for the full control effect
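Kinetic fluorescence of a calcium dye serves as the read-out. D1-expressing Hek293 Trex cells, induced overnight at 30 C, are exposed to compound for 180 s before an EC80 dopamine addition, then read 180 s further.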
D1 ag: human D1 receptor agonism | P21728 | HEK293 T-REx D1 cells, calcium flux, agonist mode | activation, % at 2 µM | 360,000 compounds, 1% hits | AID 504660; note: 0% is about no effect
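Tetracycline-induced HEK293 TREx D1 cells, force-coupled to calcium signalling, were dye-loaded with a no-wash calcium kit. Compound was pin-added after a 10 s baseline. Fluorescence was read kinetically at 1 cycle/s for 180 s, with calcium rises flagged as agonism.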
TRHR PAM: allosteric enhancers of human TRH receptor; P34981; TRHR cells, fluo-8 calcium fluorescence, EC20 TRH enhancement; enhancement, % at 2 µM; 360,000 compounds, 0.66% hits; in the data active = enhancement above about 30%; note: 0% is about no effect
Target sequence (P34981 whole entry, looked up): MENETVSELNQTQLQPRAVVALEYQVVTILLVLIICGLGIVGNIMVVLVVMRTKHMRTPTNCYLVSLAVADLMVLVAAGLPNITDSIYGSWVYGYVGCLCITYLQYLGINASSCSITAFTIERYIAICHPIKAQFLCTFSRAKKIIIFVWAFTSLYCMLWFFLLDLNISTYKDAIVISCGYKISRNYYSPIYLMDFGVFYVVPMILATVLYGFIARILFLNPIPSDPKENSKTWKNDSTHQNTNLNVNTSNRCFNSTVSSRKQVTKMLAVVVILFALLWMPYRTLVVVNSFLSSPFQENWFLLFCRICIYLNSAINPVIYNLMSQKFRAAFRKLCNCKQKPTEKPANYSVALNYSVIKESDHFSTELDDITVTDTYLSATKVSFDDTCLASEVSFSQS
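TRHR-expressing cells loaded with fluo-8 calcium dye were read kinetically (ex 480/em 530) during compound addition, then stimulated with an EC20 of TRH (10 nM final). Enhancement of the Gq-mediated intracellular calcium response was scored.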
TRHR ag: agonists of human TRH receptor | 360,000 compounds, 0.18% hits | AID 493084 | activation, % at 2 µM | TRHR cells, calcium flux fluo-8, FDSS agonist mode; note: 0% is about no effect
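TRHR-expressing cells, plated overnight in medium with 10% serum, were loaded with fluo-8 calcium dye at room temperature. After a 10 s baseline, library compound was pin-added and calcium release was recorded kinetically (ex 480/em 530) as agonist response.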
D1 PAM: potentiators of human D1 dopamine receptor. P21728. HEK293 TREx D1 cells, calcium flux, dopamine EC20 potentiation. potentiation, % at 10 µM. 360,000 compounds, 0.036% hits. AID 504651; in the data active = potentiation above about 30%; note: 0% is about no effect
Numbers without * were called inactive; · = not tested or not shown. Cut-off read from the data, not from the text of the source, unless noted: active = activation above about 30%; inactive = the rest.

SMILES | D1 antag | D1 ag | TRHR PAM | TRHR ag | D1 PAM
O=C1c2ccccc2C(Nc2ccc(S(=O)(=O)N3CCOCC3)cc2)N1Cc1ccco1 (stereo not given) | -1.1 | -0.2 | -0.6 | 0.1 | -2.0
CCOC(=O)N[C@H](Cc1c[nH]c2ccccc12)C(=O)Nc1cccc(Cl)c1 | -40.7* | 8.3 | 1.9 | -0.9 | -3.2
Oc1ccccc1CNCC12CC3CC(CC(C3)C1)C2 | 0.7 | 53.2* | -1.5 | -1.9 | -7.3
Cc1oc(-c2cccc(Br)c2)nc1CN1CCC(C(=O)NCc2ccccc2)CC1 | -2.2 | 24.0 | -0.4 | 1.5 | 0.3
CCCn1c(SCc2nc3sc(C)c(C)c3c(=O)[nH]2)nc2ccccc2c1=O | 9.1 | 1.1 | 2.0 | -0.5 | 2.4
COc1ccc(N=C2NC(=O)C(CO)(CO)S2)cc1 | -51.4* | 2.0 | 9.0 | -0.1 | -10.1
CC(=O)Cc1nsc(NC(=O)c2ccc(-c3ccc(Cl)cc3Cl)o2)n1 | -30.7* | 4.3 | 4.2 | -0.2 | -8.7
O=C(Nc1nccs1)c1ccc2c(c1)C(=O)N(Cc1cccnc1)C2=O | -5.2 | 4.9 | 4.4 | 0.0 | -0.7
COc1ccc(CCNc2ncnc3c2c(-c2ccccc2)cn3-c2cccc(Cl)c2)cc1OC | 10.9 | 3.8 | -3.8 | 0.7 | -1.7
Cc1sc2ncnc(NCC(c3ccco3)N(C)C)c2c1C (stereo not given) | -34.8* | 10.3 | -14.5 | 0.2 | -5.5
Cc1ccc(C(C)C)c(OCC(O)CN2CCc3ccccc3C2)c1 (stereo not given) | -7.5 | 26.8 | 4.5 | 1.3 | -0.1
CNCC[C@H](Oc1cccc2ccccc12)c1cccs1 | -26.5 | 60.9* | 8.6 | 4.7 | -1.2
O=C(NCC1CCCO1)c1cccc(S(=O)(=O)N(Cc2ccccc2)c2ccccc2)c1 (stereo not given) | -6.1 | 4.5 | 0.7 | 1.0 | 0.3
Cc1ccc(C)c(NC(=O)CSc2c(C)n[nH]c2C)c1 | -0.9 | 0.2 | 1.5 | -0.1 | 4.5
CCOc1ccc2c(c1)nc(C)n2C | -47.1* | 0.9 | 2.1 | 0.3 | -8.1
Cc1ccc(N2C(=O)CC(N3CCN(c4ccccn4)CC3)C2=O)cc1 (stereo not given) | -1.2 | 0.0 | 1.8 | -0.1 | 2.9
N#Cc1ccc(COc2ccc(CCO)cc2-n2nc3ccccc3n2)cc1 | -23.6 | 9.3 | 15.7 | -0.7 | -4.8
Cc1ccccc1CS(=O)(=O)c1cn(CC(=O)N2CCC(C)CC2)c2ccccc12 | -64.7* | 1.5 | -10.3 | 0.6 | -5.0
Cn1cc(CN2CCC(CO)(CCCc3ccccc3)CC2)c(-c2ccccc2)n1 | -1.5 | 47.0* | -8.2 | -1.2 | -4.9
CCC(C)(C(=O)NC1CCCC1)N(C(=O)c1cnccn1)c1ccccc1 (stereo not given) | -45.1* | 4.8 | -0.8 | 0.5 | -4.7
CNC(=S)SCCOc1ccccc1 | -20.1 | 3.9 | 2.4 | 0.3 | -1.9
Cc1ccc(NS(=O)(=O)c2cc(Br)cnc2N)c(Cl)c1 | 5.8 | 7.7 | -0.9 | -0.5 | -4.6
CCc1ccc(OCC(=O)Nc2ccc3c(c2)c2ccccc2n3CC)c(Br)c1 | -1.7 | -0.1 | 34.0* | -0.1 | -3.0
CCOCCCNC(=O)c1cc2c(=O)n(C)c3ccccc3c2n1C | -25.1 | -0.5 | 2.0 | -0.3 | -4.8
CC(NC(=O)c1cc2cc(Br)ccc2oc1=N)c1ccccc1 (stereo not given) | -52.8* | 1.5 | -5.7 | -0.4 | 4.6
SMILES | D1 antag | D1 ag | TRHR PAM | TRHR ag | D1 PAM
CC1Cc2ccccc2N1CC(=O)NC(=O)NC1CCCC1 (stereo not given) | 5.9 | 1.2 | 3.9 | 0.1 | -0.2
CC(C)(C)NC(=O)c1cc(-c2ccc3c(c2)OCO3)nc2ccccc12 | -8.1 | 2.5 | -1.1 | 0.8 | 0.1
CN(Cc1ccccc1F)C(=O)c1ccc(Oc2ccccc2)cc1 | -31.2* | 2.8 | -7.2 | 0.0 | -8.8
Cc1ccccc1-c1nnc(SCC#N)o1 | 10.3 | -0.5 | -4.3 | 0.0 | 1.3
Cc1ccc(/C=C(\C#N)C(=O)Nc2cccc(Br)c2)o1 | 4.1 | 3.8 | -1.5 | 1.5 | -1.4
COc1ccc(CNC(=O)c2ccc3c(c2)NC(=O)C(C)S3)cc1 (stereo not given) | -12.8 | 0.3 | 36.1* | 0.0 | -0.8
COc1ccc(-c2ccc3c(c2)S(=O)(=O)c2cccc(C(=O)NC[C@@H]4CCCO4)c2C3=O)cc1OC | -35.8* | -0.7 | 2.6 | -0.3 | -2.7
CC(Sc1nnc(NCc2ccccc2)s1)C(=O)Nc1ccc2c(c1)C(=O)c1ccccc1C2=O (stereo not given) | -33.1* | 3.7 | 0.1 | 0.2 | -5.7
CN(CC(=O)Nc1cccc(F)c1)C(=O)c1ccc(C(=O)c2ccccc2)cc1 | -60.3* | 17.6 | -5.1 | 4.1 | -5.8
COC(=O)c1cccc(C(=O)N2CCC(CO)(Cc3ccccc3Cl)CC2)c1 | -5.8 | 3.0 | 11.2 | 1.5 | -4.2
CCN(CC)CCCNC(=O)c1cc(Cl)c(NC(=O)C2=C(C)OCCS2)cc1OC | -15.3 | 3.9 | 8.0 | 0.8 | -6.8
O=C(Nc1nnc(N2CCCCCC2)s1)c1cc(-c2ccc(Br)cc2)on1 | -47.6* | 0.2 | 0.2 | 0.5 | -0.3
N#Cc1ccccc1Sc1ccccc1C(=O)OCC(N)=O | -5.0 | 3.0 | 4.3 | 0.9 | 2.4
O=C(/C=C/c1ccc2c(c1)OCO2)N1CCCCC1 | -30.3* | 1.8 | -6.7 | 0.0 | -1.9
CCOC(=O)c1c(/N=C/C2=C(O)CCCC2=O)sc(C)c1C | -21.7 | -1.3 | -11.9 | -2.4 | 4.9
O=C(CSc1ccc(F)cc1)Nc1ccc2c(c1)C(=O)NC2=O | -37.4* | 12.3 | 4.5 | -0.8 | -10.4
C=Cc1ccc(CSc2nc(-c3ccc(OC)cc3)nc3c2Cc2c(CO)cnc(C)c2O3)cc1 | 3.7 | 1.8 | 0.1 | 0.1 | -0.6
O=C(O)[C@H]1CCCC[C@H]1C(=O)NCCNC(=O)[C@@H]1CCCC[C@@H]1C(=O)O | 11.5 | 1.6 | 2.8 | 1.2 | 2.8
O=C(Nc1nnc(Cc2ccc(F)cc2)s1)Nc1ccccc1F | -15.4 | 2.7 | -2.6 | 1.1 | -3.5
O=C(CC1CCCC1)N1CCCC(Nc2cccc(F)c2)C1 (stereo not given) | -11.7 | 1.7 | -10.8 | 0.7 | 3.8

From PubChem BioAssay
